Active and inactive are the calls of the source. Rule for the calls: active = hit-call score of the fitted dose curve at least 0.9, where 1 is the maximum; inactive = score below 0.9.

Settings in all cases: mRNA level, 48 h; actives raise or lower the signal
Read-out in experiment [1]: ABC Transporter (ABCC3), ABCC3 (gene 8714)
The experiment can be described thus: LTEA_HepaRG_ABCC3: Life Technologies and Expression Analysis (LTEA) Assay for ABC Transporter (ABCC3) using HepaRG (AID 2283462). In short, it runs like this: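 Transcript level by TaqMan qRT-PCR, normalised to three housekeeping genes, fitted in both directions relative to vehicle. Chemicals tested in duplicate at eight half-log concentrations up to 100 uM for 48 h on HepaRG cells (0.5% DMSO).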

Read-out in experiment [2]: ABC Transporter (ABCB11), ABCB11 (gene 8647)
The experiment can be described thus: LTEA_HepaRG_ABCB11: Life Technologies and Expression Analysis (LTEA) Assay for ABC Transporter (ABCB11) using HepaRG (AID 2283463). The essentials: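 ABCB11 transcript levels quantified by TaqMan qRT-PCR against three housekeeping genes after 48 h chemical exposure of HepaRG cultures. Concentrations up to 100 uM in half-log steps, 0.5% DMSO vehicle; both induction and suppression scored.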

Read-out in experiment [3]: ABC Transporter (ABCC2), ABCC2 (gene 1244)
The experiment can be described thus: LTEA_HepaRG_ABCC2: Life Technologies and Expression Analysis (LTEA) Assay for ABC Transporter (ABCC2) using HepaRG (AID 2283464). In short, it runs like this: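 Endpoint is ABCC2 transcript level from qRT-PCR, normalized to three housekeeping genes and fitted bidirectionally relative to DMSO. Human HepaRG cells received test chemical for 48 h at up to 100 uM (8 points, half-log steps, 0.5% DMSO), duplicate wells.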

Read-out in experiment [4]: Broad substrate specificity ATP-binding cassette transporter ABCG2 (Homo sapiens) (UniProt Q9UNQ0)
The experiment can be described thus: LTEA_HepaRG_ABCG2: Life Technologies and Expression Analysis (LTEA) Assay for ABC Transporter (ABCG2) using HepaRG (AID 2283465). In short, it runs like this:
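ABCG2 transcript was quantified by TaqMan qRT-PCR against three housekeeping genes in HepaRG cells. Cells were treated in duplicate for 48 h across an 8-point half-log series up to 100 uM, with 0.5% DMSO vehicle. Gain or loss versus DMSO was fit.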

Read-out in experiment [5]: ATP-citrate lyase (ACLY), ACLY (gene 47)
The experiment can be described thus: LTEA_HepaRG_ACLY: Life Technologies and Expression Analysis (LTEA) Assay for ATP-citrate lyase (ACLY) using HepaRG (AID 2283466). The essentials:
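ACLY mRNA quantified by qRT-PCR on Fluidigm arrays against three housekeeping genes, after 48 h chemical treatment of HepaRG cells (top concentration 100 uM, half-log steps, 0.5% DMSO vehicle). Up- or down-regulation fitted relative to DMSO.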

Read-out in experiment [6]: Peroxisomal acyl-coenzyme A oxidase 1 (ACOX1) gene, ACOX1 (gene 51)
The experiment can be described thus: LTEA_HepaRG_ACOX1: Life Technologies and Expression Analysis (LTEA) Assay for Peroxisomal acyl-coenzyme A oxidase 1 (ACOX1) gene using HepaRG (AID 2283467). The essentials: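 ACOX1 transcript levels were quantified by TaqMan qRT-PCR against three housekeeping genes after 48 h chemical exposure of differentiated human HepaRG cells. Exposure used eight half-log steps topping at 100 uM, 0.5% DMSO vehicle, in duplicate. Bidirectional curve fits were made relative to DMSO.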

Read-out in experiment [7]: Alkaline Phosphatase, Placental (ALPP) gene, ALPP (gene 250)
The experiment can be described thus: LTEA_HepaRG_ALPP: Life Technologies and Expression Analysis (LTEA) Assay for Alkaline Phosphatase, Placental (ALPP) gene using HepaRG (AID 2283468).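 For AC50: differentiated human HepaRG liver cells in serum-free induction medium.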 The essentials: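 ALPP transcript level, measured by qRT-PCR and normalized to three housekeeping genes (ACTB, GAPDH, POLR2A), after 48 h dosing of differentiated HepaRG in serum-free induction medium. Top concentration 100 uM with half-log dilutions (8 points, 0.5% DMSO, duplicates); bidirectional fitting relative to DMSO.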

Read-out in experiment [8]: Bcl-2 (BAX) gene, BAX (gene 581)
The experiment can be described thus: LTEA_HepaRG_BAX: Life Technologies and Expression Analysis (LTEA) Assay for Bcl-2 (BAX) gene using HepaRG (AID 2283470). The essentials:
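Cells were thawed, plated for 48 h, moved to serum-free induction medium and dosed for 48 h (highest concentration 100 uM, half-log steps, 0.5% DMSO). Total RNA was then analysed for BAX expression by qRT-PCR.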

Read-out in experiment [9]: adenosine kinase (ADK) gene, ADK (gene 132)
The experiment can be described thus: LTEA_HepaRG_ADK: Life Technologies and Expression Analysis (LTEA) Assay for adenosine kinase (ADK) gene using HepaRG (AID 2283471). The essentials:
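Read-out is ADK transcript level measured by qRT-PCR and normalised to three housekeeping genes. Cells are human HepaRG, dosed for 48 h at up to 100 uM in 0.5% DMSO. Gain or loss of signal is fitted against DMSO controls.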

Read-out in experiment [10]: Alpha-fetoprotein (AFP) gene, AFP (gene 174)
The experiment can be described thus: LTEA_HepaRG_AFP: Life Technologies and Expression Analysis (LTEA) Assay for Alpha-fetoprotein (AFP) gene using HepaRG (AID 2283472). The essentials:
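Chemicals were tested on differentiated HepaRG cells for 48 hours at eight concentrations up to 100 uM, with 0.5% DMSO as vehicle. AFP expression was then quantified by qRT-PCR and analyzed for gain or loss relative to DMSO.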

Read-out in another experiment: BCL2L11 (gene 10018)
The experiment can be described thus: LTEA_HepaRG_BCL2L11: Life Technologies and Expression Analysis (LTEA) Assay for Bcl-2 (BCL2L11) gene using HepaRG (AID 2283473). In short, it runs like this: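 BCL2L11 transcript levels are measured by Fluidigm qRT-PCR, normalized to three housekeeping genes. HepaRG cultures were plated 48 h, then treated 48 h with test chemical (top 100 uM, half-log, 0.5% DMSO vehicle); curves were fitted bidirectionally against DMSO.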

Read-out in experiment [11]: Apolipoprotein A-V (APOA5) gene, APOA5 (gene 116519)
The experiment can be described thus: LTEA_HepaRG_APOA5: Life Technologies and Expression Analysis (LTEA) Assay for Apolipoprotein A-V (APOA5) gene using HepaRG (AID 2283474). In short, it runs like this: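 APOA5 transcript levels were quantified by qRT-PCR, normalized to three housekeeping genes, after 48 h chemical treatment of HepaRG cells (8 points, 100 uM maximum, half-log steps, 0.5% DMSO). Curves fitted in both directions against vehicle.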

Read-out in experiment [12]: Apoptosis regulator Bcl-2 (Homo sapiens) (UniProt P10415)
The experiment can be described thus: LTEA_HepaRG_BCL2: Life Technologies and Expression Analysis (LTEA) Assay for Bcl-2 gene using HepaRG (AID 2283475). In short, it runs like this:
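Plated human HepaRG cells are exposed to test chemicals for 48 h across eight concentrations from 100 uM downward in half-log steps (0.5% DMSO). BCL2 expression is then measured by qRT-PCR with housekeeping normalisation and fitted bidirectionally against vehicle.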

Read-out in experiment [13]: Bcl-2 (BID) gene, BID (gene 637)
The experiment can be described thus: LTEA_HepaRG_BID: Life Technologies and Expression Analysis (LTEA) Assay for Bcl-2 (BID) gene using HepaRG (AID 2283476). The essentials:
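Cells are plated, cultured 48 h, switched to serum-free induction medium, then dosed 48 h (100 uM top, half-log steps, 0.5% DMSO). RNA is isolated and BID expression read by qRT-PCR.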

Read-out in the next experiment: Caspase-3 (Homo sapiens) (UniProt P42574)
The experiment can be described thus: LTEA_HepaRG_CASP3: Life Technologies and Expression Analysis (LTEA) Assay for cysteine-aspartic acid protease (CASP3) using HepaRG (AID 2283477). The essentials:
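Expression of CASP3 was quantified by TaqMan qRT-PCR against three housekeeping genes (ACTB, GAPDH, POLR2A), bidirectionally versus 0.5% DMSO. HepaRG cultures received compounds in duplicate, top 100 uM with half-log steps, for 48 h in serum-free induction medium.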

Read-out in experiment [14]: Cytochrome P450 (CYP24A1), CYP24A1 (gene 1591)
The experiment can be described thus: LTEA_HepaRG_CYP24A1: Life Technologies and Expression Analysis (LTEA) Assay for Cytochrome P450 (CYP24A1) using HepaRG (AID 2283478). The essentials:
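mRNA of CYP24A1 quantified by TaqMan qRT-PCR (ACTB/GAPDH/POLR2A normalization) after 48 h chemical exposure of HepaRG cells, top concentration 100 uM, half-log steps, 0.5% DMSO vehicle, duplicates. Curves fitted bidirectionally against DMSO baseline.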

Read-out in experiment [15]: Cytochrome P450 (CYP1A2), CYP1A2 (gene 1544)
The experiment can be described thus: LTEA_HepaRG_CYP1A2: Life Technologies and Expression Analysis (LTEA) Assay for Cytochrome P450 (CYP1A2) using HepaRG (AID 2283479). The essentials:
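CYP1A2 transcript measured by TaqMan qRT-PCR against three housekeeping genes after 48-hour chemical exposure of HepaRG cells. Eight-point half-log series topping at 100 uM in 0.5% DMSO, duplicates; gain or loss fitted relative to vehicle.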

Read-out in experiment [16]: Cytochrome P450 (CYP2B6), CYP2B6 (gene 1555)
The experiment can be described thus: LTEA_HepaRG_CYP2B6: Life Technologies and Expression Analysis (LTEA) Assay for Cytochrome P450 (CYP2B6) using HepaRG (AID 2283481). The essentials: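 CYP2B6 transcript level quantified by qRT-PCR against three housekeeping genes, fitted bidirectionally relative to DMSO. HepaRG cultures received chemicals for 48 h, 8-point half-log series from 100 uM in 0.5% DMSO, duplicate wells, serum-free induction medium.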

Read-out in experiment [17]: cysteine-aspartic acid protease (CASP8), CASP8 (gene 841)
The experiment can be described thus: LTEA_HepaRG_CASP8: Life Technologies and Expression Analysis (LTEA) Assay for cysteine-aspartic acid protease (CASP8) using HepaRG (AID 2283480). In short, it runs like this:
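CASP8 transcript measured by TaqMan qRT-PCR with ACTB/GAPDH/POLR2A normalization, after 48 h chemical exposure of HepaRG cells in serum-free induction medium. Eight concentrations, top 100 uM, half-log steps, 0.5% DMSO vehicle; fits in both directions versus DMSO.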

Sequence of Apoptosis regulator Bcl-2 (Homo sapiens) (P10415 whole entry, looked up): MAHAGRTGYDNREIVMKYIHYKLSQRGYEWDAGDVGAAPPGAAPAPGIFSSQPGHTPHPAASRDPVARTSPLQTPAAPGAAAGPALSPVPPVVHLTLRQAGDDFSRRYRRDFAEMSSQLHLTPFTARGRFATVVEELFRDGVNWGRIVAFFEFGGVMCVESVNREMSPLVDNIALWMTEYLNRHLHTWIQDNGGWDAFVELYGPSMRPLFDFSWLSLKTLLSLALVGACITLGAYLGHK
Sequence of Caspase-3 (Homo sapiens) (P42574 whole entry, looked up): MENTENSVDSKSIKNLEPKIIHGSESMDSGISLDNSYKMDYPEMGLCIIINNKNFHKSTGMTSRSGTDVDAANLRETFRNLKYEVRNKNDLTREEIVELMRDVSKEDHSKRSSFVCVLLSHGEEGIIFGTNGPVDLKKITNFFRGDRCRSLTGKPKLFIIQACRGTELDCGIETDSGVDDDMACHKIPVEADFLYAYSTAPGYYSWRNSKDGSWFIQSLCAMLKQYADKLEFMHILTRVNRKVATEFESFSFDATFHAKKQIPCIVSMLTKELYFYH
Sequence of Broad substrate specificity ATP-binding cassette transporter ABCG2 (Homo sapiens) (Q9UNQ0 whole entry, looked up): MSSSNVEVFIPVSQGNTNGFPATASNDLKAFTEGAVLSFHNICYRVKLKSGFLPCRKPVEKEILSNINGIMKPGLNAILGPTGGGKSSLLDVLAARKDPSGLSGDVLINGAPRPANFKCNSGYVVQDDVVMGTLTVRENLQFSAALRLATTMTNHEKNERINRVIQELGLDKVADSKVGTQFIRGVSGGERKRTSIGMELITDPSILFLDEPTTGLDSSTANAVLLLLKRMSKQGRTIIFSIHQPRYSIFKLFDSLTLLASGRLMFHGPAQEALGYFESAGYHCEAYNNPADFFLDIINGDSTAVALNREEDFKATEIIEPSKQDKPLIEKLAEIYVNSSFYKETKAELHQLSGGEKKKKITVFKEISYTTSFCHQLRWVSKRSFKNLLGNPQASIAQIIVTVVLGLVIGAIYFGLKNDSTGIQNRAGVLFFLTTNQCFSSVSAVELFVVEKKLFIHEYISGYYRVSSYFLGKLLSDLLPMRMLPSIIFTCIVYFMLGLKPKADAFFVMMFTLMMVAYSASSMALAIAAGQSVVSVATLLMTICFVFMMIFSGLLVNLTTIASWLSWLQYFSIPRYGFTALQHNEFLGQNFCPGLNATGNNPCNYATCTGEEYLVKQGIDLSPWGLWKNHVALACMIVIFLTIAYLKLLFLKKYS

In general, AC50 refers to the midpoint of the concentration-response curve, whichever way the signal moves. Turning to `CCC(=O)Nc1ccc(Cl)c(Cl)c1`, the outcome in experiment [1], in experiment [2], in [4], in [5], in [6] and in experiment [8] was inactive. Also, the call (in experiment [9]; in [10]; with BCL2L11 (gene 10018); in [11]; in experiment [12]; in experiment [13]) was inactive. The compound was called inactive (in the experiment with Caspase-3 (Homo sapiens); in experiment [14]). Besides, the AC50 in experiment [3] was 50 µM (active); in experiment [7], 50 µM (active); in experiment [15], 33 µM (active); in experiment [16], 12.6 µM (active).

For the compound `S=C1NCCN1`, the compound was classed as inactive in experiment [1], in experiment [2], in experiment [3], in [4], in experiment [5] and in experiment [7]. The result (in [8]; in experiment [10]; with BCL2L11 (gene 10018); in [11]; in experiment [12]; in the experiment with Caspase-3 (Homo sapiens)) was inactive. In addition, the compound was called inactive in [14], in [15] and in experiment [17]. In addition, the AC50 in experiment [6] is 0.232 µM (active); in experiment [9] it was 12.6 µM (active); in experiment [16] it was 10.3 µM (active).

Turning to `Nc1nc(N)nc(NC2CC2)n1`, the result in experiment [1], in [2], in experiment [3], in [4], in experiment [5] and in experiment [6] was inactive. The compound was classed as inactive (in experiment [7]; in experiment [8]; in experiment [9]; in experiment [10]; in the experiment with BCL2L11 (gene 10018); in experiment [11]). In addition, the call (in [12]; with Caspase-3 (Homo sapiens); in experiment [14]; in [15]; in experiment [16]) was inactive.

On to `CCCCOC(=O)[C@@H](C)Oc1ccc(Oc2ccc(C#N)cc2F)cc1`, for which the compound was called inactive in experiment [1], in experiment [2], in experiment [3], in [4], in experiment [5] and in [7]. The outcome (in [8]; in experiment [9]; in experiment [10]; in the experiment with BCL2L11 (gene 10018); in experiment [11]; in [12]) was inactive. The outcome (with Caspase-3 (Homo sapiens); in [14]; in experiment [16]) was inactive. Moreover, the AC50 in experiment [6] was 39.7 µM (active); in [15], 38.5 µM (active).

On to `CNc1cnn(-c2cccc(C(F)(F)F)c2)c(=O)c1Cl`, for which the result in experiment [1], in experiment [3], in [5], in experiment [6], in experiment [7] and in [8] was inactive. Further, the compound was called inactive (in [9]; in the experiment with BCL2L11 (gene 10018); in experiment [11]; in [12]; in [13]; with Caspase-3 (Homo sapiens)). In addition, the call in [14] was inactive. Also, the half-maximal activity concentration (AC50) in experiment [2] was 20.1 µM (active); in [4], 17.4 µM (active); in experiment [10], 22 µM (active); in [15] it was 6.1 µM (active); in [16] it was 6.51 µM (active).

For the compound `CON=C(C(=O)OC)c1ccccc1CON=C(C)c1cccc(C(F)(F)F)c1`, the compound was called inactive in [1], in experiment [3], in [4], in experiment [5], in [6] and in experiment [7]. Moreover, the call (in experiment [8]; in experiment [9]; in experiment [10]; with BCL2L11 (gene 10018); in experiment [11]; in experiment [12]) was inactive. For the same compound, the compound was classed as inactive (with Caspase-3 (Homo sapiens); in [14]; in [15]; in [17]; in experiment [16]). Further, the half-maximal activity concentration (AC50) in [2] is 85.5 µM (active).

Values taken from PubChem BioAssay (EPA / NIEHS).
